Hits are enriched below; roughly 7% of the tested compounds scored in any of these assays.
PLK1 PBD inh: PLK1 (human) polo-box domain binding inhibition; P53350; Plk1 PBD binding of FITC phosphopeptide, fluorescence polarization; Potency, µM, without a hit: max response, negative = inhibition, usual class: inhibitors; actives 2.8% (n = 360,000); AID 720504; further: potency means the concentration at half of the fitted maximal effect; series mostly up to about 57 µM; on the % scale 0 is the no-effect control and ±100 the full control effect; nearly all actives have a fitted effect of over 65% in size
Target sequence (P53350 whole entry, looked up, the tested form may be a part): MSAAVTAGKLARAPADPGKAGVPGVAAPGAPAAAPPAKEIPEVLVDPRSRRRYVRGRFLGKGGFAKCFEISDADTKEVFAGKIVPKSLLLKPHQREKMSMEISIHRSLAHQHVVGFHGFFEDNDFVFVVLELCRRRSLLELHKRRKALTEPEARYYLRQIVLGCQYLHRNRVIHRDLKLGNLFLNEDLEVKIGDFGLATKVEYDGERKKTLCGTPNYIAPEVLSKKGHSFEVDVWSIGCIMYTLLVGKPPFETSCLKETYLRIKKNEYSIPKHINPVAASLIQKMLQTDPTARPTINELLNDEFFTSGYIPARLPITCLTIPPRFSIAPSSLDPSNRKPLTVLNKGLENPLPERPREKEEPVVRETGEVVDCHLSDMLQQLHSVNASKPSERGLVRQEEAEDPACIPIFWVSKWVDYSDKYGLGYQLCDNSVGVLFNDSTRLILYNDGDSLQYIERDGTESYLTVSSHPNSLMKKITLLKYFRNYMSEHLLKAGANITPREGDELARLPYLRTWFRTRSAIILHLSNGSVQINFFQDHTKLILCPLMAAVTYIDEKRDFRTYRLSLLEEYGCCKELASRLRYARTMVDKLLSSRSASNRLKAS
BAZ2B inh: BAZ2B (human) inhibition; Q9UIF8; AlphaScreen BAZ2B-H3K14Ac peptide displacement; Potency, µM (top dose mostly 114 µM), for the others: at the top dose activity change, negative = inhibition, actives largely listed as inhibitors; actives 4.4% (n = 360,000); AID 504333; further: potency means the concentration at half of the fitted maximal effect; on the % scale 0 is the no-effect control and ±100 the full control effect; nearly all actives have a fitted effect of over 60% in size
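BAZ2B 50 nM plus b-H3(5-23)K14Ac 50 nM, PBS pH 7.4/0.01% Tween-20, 30 min RT; compound added (max 110 uM), 30 min RT; streptavidin donor/Ni-chelate acceptor beads 10 ug/mL final, 20 min dark; AlphaScreen read.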
JMJD2A Tudor: blocks the human JMJD2A Tudor domain. AlphaScreen JMJD2A-Tudor / H3K4me3 peptide binding. Potency, µM (series often up to 114 µM), for inactives: top-dose activity change, negative = inhibition, most hits filed as inhibitors. actives 4.4% (n = 390,000). AID 504339; further: potency means the concentration at half of the fitted maximal effect; on the % scale 0 is the no-effect control and ±100 the full control effect; nearly all actives have a fitted effect of over 50% in size
PI5P4K alpha inh: inhibitors of human PI5P4K alpha | P48426 | PI5P4Kalpha enzyme, ADP-Glo luminescence, 60 min; stronger effect = lower value | max response, % | actives 1.2% (n = 330,000) | AID 652105; active means max response of -50% or lower; inconclusive means between -30% and -50%; inactive means -30% or higher; further: value at the top dose of about 77 µM; on the % scale 0 is the no-effect control and ±100 the full control effect
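Quantitative HTS of the MLSMR library against PI5P4Kalpha with substrate. ATP added last at 5 microM final; room temperature, 60 minutes. Remaining ATP depleted, ADP converted and read as luminescence.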
HP1b binding inh: blocks HP1-beta chromodomain binding to methylated histone tails; P83916; AlphaScreen HP1-beta / biotin-H3K9me3 peptide binding; Potency, µM (top dose mostly 114 µM), without a hit: at the top dose activity change, negative = inhibition, usual class: inhibitors; actives 0.56% (n = 390,000); AID 540317; further: potency means the concentration at half of the fitted maximal effect; nearly all actives have a fitted effect of over 70% in size
Target sequence (P83916 whole entry, looked up): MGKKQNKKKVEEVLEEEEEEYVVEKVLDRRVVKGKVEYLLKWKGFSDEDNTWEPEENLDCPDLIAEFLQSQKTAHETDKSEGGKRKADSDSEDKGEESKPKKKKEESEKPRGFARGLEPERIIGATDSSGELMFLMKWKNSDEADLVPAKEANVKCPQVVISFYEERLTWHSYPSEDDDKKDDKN
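AlphaScreen: HP1-beta (50 nM) preformed 30 min with biotin-H3(1-18)K9me3 peptide (50 nM) in PBS pH 7.4, 0.01% Tween-20. Compound added for 30 min at RT, then streptavidin donor/nickel chelate acceptor beads (10 ug/mL) for 30 min.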
GCN5L2 inh: blocks human GCN5L2 histone acetyltransferase | Q92830 | GCN5L2 HAT assay, ThioGlo1 CoA-SH fluorescence | Potency, µM (titrated, usually from 58.9 µM), without a hit: at the highest dose activity change, negative = inhibition, most hits filed as inhibitors | actives 0.21% (n = 390,000); further: potency means the concentration at half of the fitted maximal effect; on the % scale 0 is the no-effect control and ±100 the full control effect
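GCN5L2 (20 nM) in 50mM HEPES pH 7.5, 0.1mM EDTA, 0.01% Tween-20 preincubated 15 min with compounds at room temperature. Reaction started with H3(1-25) 75uM, acetyl-CoA 70uM, ThioGlo1 50uM; CoA-thiol fluorescence (Ex340/Em540) read at 0 and 20 min.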
An asterisk follows results filed as active; ? = inconclusive; · = no result shown; [ ] = remark or other dose. Unless noted, the call rests on the fitted dose curve; in most records, active means well fitted curve in the direction sought with a large enough effect; inconclusive means small, poorly fitted or top-dose-only effect, or another doubt; inactive means no such curve, though single readings can be large; an effect the other way counts as inactive or inconclusive.

SMILES	PLK1 PBD inh	BAZ2B inh	JMJD2A Tudor	PI5P4K alpha inh	HP1b binding inh	GCN5L2 inh
CC(C)CC(OC(=O)CNC(=O)c1ccccc1)C(=O)Nc1cc(C(F)(F)F)ccc1Cl (centres undefined)	·	·	-9.6%	·	·	·
COc1ccc(-c2c(C#Cc3ccc(N(C)C)cc3)c3ccccc3n2C)cc1	-18.5%	·	56.2µM*	-3.2	?	0.6%
c1ccc(-c2sc3ccccc3c2-c2ccc(OCCN3CCCC3)cc2)cc1	-3.1%	·	50.1µM*	26.6	-15.1%	-12.2%
Cc1cc(N(C)C)ccc1[N+](=O)[O-]	-1.1%	-15.6%	-22.1%	7.9	-2.0%	-3.2%
O=S(=O)(/N=C(\c1ccccc1)N1CCOCC1)c1cccs1	-1.0%	7.3%	-9.4%	1.3	48.8%	1.5%
CCCCC1=CC2=CC(=O)C(C)(OC(=O)CC)C(=O)C2=CO1 (centres undefined)	?	·	?	-65.0*	?	·
COC(=O)c1cc(Cl)ccc1NC(=O)CSc1ncc(S(=O)(=O)c2ccc(Br)cc2)c(=O)[nH]1	·	79.4µM*	-24.6%	·	6.0%	?
Fc1cccc(CN2CCC(Cc3ccccc3)CC2)c1	1.2%	79.4µM*	56.2µM*	1.0	?	-2.1%
COc1ccc(-c2cc(-c3ccccc3O)[nH]n2)cc1OC	2.0%	·	-23.6%	3.8	22.3%	-2.5%
CCc1ccc(/C=C2\SC(=S)N(CCCC(=O)Nc3ccc(C(=O)O)cc3)C2=O)cc1	?	35.5µM*	50.1µM*	-4.9	?	?
Fc1ccc(N2CCN(c3nc(CN4CCOCC4)nc4scc(-c5ccccc5)c34)CC2)cc1	-12.6%	11.2µM*	44.7µM*	-4.7	?	-10.4%
Cc1ccc(N2NC(=O)/C(=C/c3ccc(-c4ccc(Cl)c(C(=O)O)c4)o3)C2=O)cc1	?	?	?	?	-7.4%	-1.9%
CCOc1cc(C(=O)NC2CC(C)(C)NC(C)(C)C2)cc(OCC)c1OCC	-3.9%	7.5%	-4.1%	7.7	4.7%	-10.1%
Nc1nc2sc3c(c2cc1C(=O)NCC(=O)O)CCCC3	-6.2%	-13.9%	-11.7%	2.1	35.3%	-17.8%
COc1cc(OC)cc(C(=O)Oc2c(CN3CCOCC3)cc(Cl)c3cccnc23)c1	5.5%	22.4µM*	-29.9%	-2.6	26.2%	0.6%
CC(=O)Nc1sc(C)c(C)c1C(=O)OCC(=O)Nc1ccccc1	-7.5%	-2.0%	-10.1%	2.0	29.9%	0.3%
O=[N+]([O-])c1ccccc1-c1ccc(C(=S)N2CCN(c3ccccc3)CC2)o1	23.8µM*	8.91µM*	22.4µM*	-2.2	?	-15.4%
CCOC(=O)c1c(C)[nH]c(C)c1S(=O)(=O)N1CCCC(C(=O)N2CCN(c3cc(C)ccc3C)CC2)C1 (centres undefined)	·	44.7µM*	?	·	-20.8%	-27.7%
CN(C)S(=O)(=O)Oc1cc(Cl)ccc1C(=O)Nc1ccc(F)cc1F	23.8µM*	-15.4%	?	-3.6	-9.6%	-4.9%
Cc1cccc(C(=O)NCC(=O)OC(C(=O)Nc2cc(C(F)(F)F)ccc2Cl)c2ccccc2)c1 (centres undefined)	·	·	-20.5%	·	·	·
CC(C)c1ccc(C2(C)NC(=O)N(CC(=O)NC3CCCC(C)C3C)C2=O)cc1 (centres undefined)	-11.2%	8.0%	-14.8%	-2.7	24.9%	-1.2%
CC(=O)C1=C(O)C(=O)N(c2ccc(C)cc2)C1c1ccc([N+](=O)[O-])cc1 (centres undefined)	26.7µM*	?	?	0.3	?	-15.0%
Cc1cccc(-n2c(C)c(-c3ccccc3)[nH]c2=S)c1	-26.5%	?	35.5µM*	-10.4	?	-6.3%
CC(C)c1ccc(OCc2nnc(SCC(=O)N3CCCCC3)o2)cc1	-11.2%	5.1%	-11.0%	7.2	13.9%	-8.2%
CN1c2ccccc2C(C)(C)[C@]12C=Cc1cc(O)ccc1O2	-3.5%	39.8µM*	56.2µM*	-7.3	?	-12.2%
SMILES	PLK1 PBD inh	BAZ2B inh	JMJD2A Tudor	PI5P4K alpha inh	HP1b binding inh	GCN5L2 inh
COc1ccccc1CN1CCNC(=O)C1CC(=O)N(C)Cc1nc(C)cs1 (centres undefined)	2.8%	-5.5%	-8.2%	-2.3	44.4%	-16.0%
CCNC(=O)/C=C/c1cccc(Br)c1	·	·	·	·	·	-4.3%
Cc1ccc(-n2c(-c3ccc(Cl)cc3)n[nH]c2=S)c(C)c1	-8.0%	11.1%[0.457 µM]	?	1.1	17.4%	-7.7%
O=C(c1ccco1)N1CCN(Cc2cccnc2)CC1	-2.2%	25.1µM*	3.55µM*	-7.5	-45.4%	1.8%
CCCCN(C(=O)c1cccs1)C1CCS(=O)(=O)C1 (centres undefined)	-5.5%	6.0%	-9.0%	3.9	-2.7%	0.1%
CCOC(=O)c1csc(N/N=C2\CCc3ccccc32)n1	-16.5%	44.7µM*	?	-2.3	2.3%	9.9%
COC(=O)c1sccc1NC(=O)c1cccc(Cl)c1	5.2%	·	14.2%	5.9	28.3%	·
CCc1nnc(SCc2ccc(F)cc2Cl)c2cc3sc(C)cc3n12	·	-15.1%	89.1µM*	·	50.3%	-4.4%
CC(C)CNC(=O)c1cccc(C(=O)NCC(C)C)c1	-5.5%	16.5%	-20.3%	·	13.3%	-6.4%
c1ccc2c(c1)ccc1ccccc12	-6.8%	·	50.3%	-4.1	97.0%	-2.5%
Cc1cccc(NS(=O)(=O)c2ccc3c(c2)CCN3C(=O)C2CCC2)c1	·	·	-11.3%	·	24.6%	-13.4%
CCOC(=O)c1cnc(SC2CC(=O)N(c3ccccc3)C2=O)nc1N (centres undefined)	-17.4%	5.0%	2.9%	1.4	45.6%	-4.0%
Cc1ccc(S(=O)(=O)NCc2ccccc2Br)cc1	-2.5%	·	·	-0.3	·	·
Cc1cc2c(cc1S(=O)(=O)N1CCN(c3cccc(C)c3C)CC1)OCC(=O)N2	0.3%	15.4%	-7.7%	2.2	22.9%	?
COc1cc(CN2CCNC(=O)C2CC(=O)NCCCC2CCCC2)cc(OC)c1 (centres undefined)	-26.3%	-22.0%	-25.8%	9.1	20.6%	-4.3%
CCN(CCCNC(=O)Cn1ncc2c3ccccc3n(C)c2c1=O)c1cccc(C)c1	·	-4.2%	-10.4%	·	28.5%	-3.3%
CCOc1ccc(-c2nnc(SCC(=O)NCc3ccc(C)cc3)nc2-c2ccc(OCC)cc2)cc1	·	16.5%	-29.7%	·	52.1%	-0.4%
C=CCN(CC=C)Cc1c(O)ccc2c1oc(=O)c1ccccc12	-16.1%	·	8.91µM*	·	?	·
COc1ccc(C(=O)Nc2cc(=O)[nH]c3ncnn23)cc1	-6.5%	-19.4%	-15.1%	-7.6	50.0%	-7.1%
COc1ccccc1NC(=O)C(=O)NCC(c1cccnc1)N1CCc2ccccc2C1 (centres undefined)	·	?	-28.9%	·	0.5%	-1.5%
CCn1c(SCC(=O)O)nc2sc3c(c2c1=O)CCC3	?	56.2µM*	?	?	-1.5%	-24.3%
O=C1C=C(c2ccccc2)OC(c2ccccc2)O1 (centres undefined)	-3.0%	50.1µM*	14.0%	3.5	81.1%	1.9%
O=C(NCCc1ccccc1)C(c1ccccc1F)N(C(=O)c1csnn1)C1CC1 (centres undefined)	-3.5%	3.4%	-1.4%	-7.2	23.4%	-3.0%
